Bioassay records from PubChem BioAssay.
IL1B secr inh: qHTS for Inhibitors of Inflammasome Signaling: IL-1-beta AlphaLISA Primary Screen. AID 743279, 2014. THP-1 LPS/ATP IL-1B secretion, AlphaLISA, 16 h; hits give low values. 360,000 compounds, 4.7% hits. activity change, % at 57.5 µM; in the data active = activity change below about -50%; inconclusive = mostly about -30% to -49%
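THP-1 cells pretreated 1 hr with compounds (up to 57.5 uM final), then stimulated with LPS (250 ng/mL final) plus ATP (1.25 mM final); secreted IL-1B measured by AlphaLISA after 16 hr, decreased signal indicating inhibition.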
HT1080-NT tox: qHTS for induction of synthetic lethality in tumor cells producing 2HG: qHTS for the HT-1080-NT fibrosarcoma cell line; Potency, µM (highest dose often 46.1 µM), for the others: at the highest dose activity, negative = less viability, most hits filed as cytotoxic; 360,000 compounds, 1.6% hits; HT-1080-NT fibrosarcoma viability, CellTiter-Glo ATP luminescence, 48 h; AID 686970, 2013;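 also: NT is the 2HG producing partner of a matched IDH1 knockdown line; potency is read from the fitted curve at half-maximal effect; 0% = DMSO-treated cells and -100% = media-only wells without cells; nearly all actives have a fitted effect of over 55% in size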
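Viability by CellTiter-Glo luminescence after 48 h compound exposure at 37C of HT-1080-NT cells (750/well, RPMI, 5% FBS). % activity scaled between DMSO wells and medium-only wells, then curve-fitted and categorized by curve class.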
TDP1 cell CPT: qHTS for Inhibitors of human tyrosyl-DNA phosphodiesterase 1 (TDP1): qHTS in cells in presence of CPT. chicken DT40 Tdp1-/-;hTDP1 cells + 20 nM CPT, ATP luminescence, 48 h. Potency, µM (highest dose often 46.2 µM), without a hit: top-dose activity change, negative = growth inhibition, most hits filed as inhibitors. 420,000 compounds, 12% hits; also: potency is read from the fitted curve at half-maximal effect; nearly all actives have a fitted effect of over 55% in size
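Chicken DT40 Tdp1-/- cells complemented with human TDP1, 400 cells/well, exposed to compounds plus 20 nM camptothecin for at least 48 h at 37 C; viability read as ATP content by CellTiter-Glo luminescence.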
TDP1 cell noCPT: qHTS for Inhibitors of human tyrosyl-DNA phosphodiesterase 1 (TDP1): qHTS in cells in absence of CPT; DT40 Tdp1-/- hTDP1 cells, no CPT, ATP luminescence, 48 h; Potency, µM (highest dose often 46.2 µM), without a hit: at the highest dose activity change, negative = growth inhibition, most hits filed as inhibitors; 420,000 compounds, 15% hits; also: potency is read from the fitted curve at half-maximal effect; nearly all actives have a fitted effect of over 55% in size
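Camptothecin absent (DMSO only). Human TDP1-complemented DT40 knockout cells, 400 cells/well, 37 °C for minimum 48 hr; ATP measured via CellTiter-Glo, 30 min dark incubation, luminescence.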
HT1080 IDH1KD tx: qHTS for induction of synthetic lethality in tumor cells producing 2HG: qHTS for the HT-1080-IDH1KD cell line | HT-1080 IDH1 knockdown viability, ATP luminescence, 48 h | Potency, µM (series often up to 46.1 µM), inactives show at the highest dose activity, negative = toxicity, actives largely listed as cytotoxic | 360,000 compounds, 2% hits | AID 686971, 2013;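 also: potency is read from the fitted curve at half-maximal effect; 0% = DMSO wells and -100% = cell-free medium wells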
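Cytotoxicity counter-line: IDH1KD HT-1080, 48 h, CellTiter-Glo. Curves classed by r2, magnitude and activity.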
Starred values were filed as active, the others as inactive; ? = inconclusive; nt = no result shown; [ ] = dose if it differs, or a comment. The list is not random: actives were taken first. Their share in the collection is about 19%. Unless noted, calls follow the shape of the dose curve; as a rule, active = well fitted curve in the direction sought with a large enough effect; inconclusive = small, poorly fitted or top-dose-only effect, or another doubt; inactive = no such curve, though single readings can be large; an effect the other way counts as inactive or inconclusive. Unless noted, % is scaled to controls: 0 for no effect and ±100 for the full control effect.

SMILES | IL1B secr inh | HT1080-NT tox | TDP1 cell CPT | TDP1 cell noCPT | HT1080 IDH1KD tx
COc1ccc(Cn2c(=O)[nH]c3cc(C(=O)N4CCN(c5cc(Cl)ccc5C)CC4)ccc3c2=O)cc1 | nt | nt | 15µM* | 15µM* | nt
CCOc1ccc(CCN2C(=O)C(=O)N([C@@H](Cc3ccccc3)CN3CCC[C@H]3CN3C(=O)C(=O)NC[C@@H]3Cc3ccccc3)C[C@@H]2Cc2ccc(O)cc2)cc1 | -64* | ? | ? | ? | ?
CC(=O)c1ccc(OC(C)C)c(CSC(=N)N)c1 | ? | -2% | 23µM* | ? | 6%
O=C(Cn1nnc(-c2ccccc2)n1)N/N=C/c1cccc([N+](=O)[O-])c1 | 28 | -10% | -10% | -9% | 7%
COCC(=O)N1CCN(c2cccc(C(F)(F)F)c2)CC1 | 0 | 14% | ? | -23% | 3%
c1ccc(Nc2nc3ccccc3n3nnnc23)cc1 | 58 | -12% | ? | ? | -7%
O=C(COC(=O)/C=C/c1ccc([N+](=O)[O-])cc1)NCC1CCCCC1 | 20 | -1% | -11% | 3% | -5%
CCCCCn1c(=O)c(-c2nc3ccccc3[nH]2)c(O)c2ccccc21 | 112 | -18% | 21µM* | 9.2µM* | 3%
CCCCC(=O)Oc1c(S(=O)(=O)c2ccccc2)c(C)nn1C(C)(C)C | -77* | ? | 17% | ? | ?
CC(C)C[C@H]1COc2cc(Br)ccc2S(=O)(=O)N1 | 25 | -1% | -16% | ? | 3%
FC(F)(F)c1nc2ccccc2n2c(-c3ccc(Cl)cc3)nnc12 | ? | 5.8µM* | 7.3µM* | 12µM* | 4.6µM*
COCCNC(=O)c1cccc(-n2c(C)nc3cccnc32)c1 | nt | nt | -3% | -13% | nt
CC1CC(C)(C)CC2(C1)NC(=O)N(CC(=O)Nc1cc([N+](=O)[O-])ccc1F)C2=O (stereo not given) | -1 | -18% | 15µM* | 10µM* | -25%
Cc1ccc(CNC(=O)c2cc3cc(Br)ccc3oc2=N)cc1 | -3 | 0% | -28% | -20% | 10%
CCCCOC(=O)C(C#N)c1nc2ccccc2nc1N1CCN(Cc2ccc3c(c2)OCO3)CC1 (stereo not given) | -4 | -3% | 16µM* | 18µM* | -6%[9.24 µM]
COc1ccc(CC2CC(=O)N(c3ccc(C)cc3)C2=O)cc1 (stereo not given) | -2 | 15% | 31% | 6% | 7%
COc1ccc(Cn2cc(Cn3c4ccccc4c(=O)n3C(C)C)nn2)cc1 | 14 | 20% | -20% | -7% | 19%
COc1cc(OC)c(NC2c3ccccc3C(=O)N2c2cc(C)ccn2)cc1Cl (stereo not given) | -17 | 0% | -8% | ? | 18%
COc1ccc2c(=O)c3c(=O)n(Cc4ccco4)c(-c4ccco4)nc3oc2c1 | -21 | 15% | 20µM* | ? | 0%
CCCCCOc1ccc(Br)cc1CSC(=N)N | -97* | ? | 5.2µM* | 2.3µM* | ?
CC1(C)OC(=O)C2=C(C[C@@H](CCc3ccccc3)O[C@@H]2c2ccc(Cl)cc2)O1 | -22 | ? | ? | ? | ?
Nc1c(C(=O)N2CCCCC2)sc(=S)n1-c1ccccc1 | -22 | 16% | 21µM* | ? | 4%
CC1(C)NC(=O)N(CC(=O)OCC(=O)Nc2cc(S(=O)(=O)N3CCCCCC3)ccc2Cl)C1=O | -6 | 15% | 6% | -5% | 16%
O=C(Nc1cccc(-c2nc3ccccc3[nH]2)c1)c1ccccn1 | -17 | -4% | 18µM* | 13µM* | -13%
O=C(c1ccco1)N1N=C(c2ccc(Br)cc2)CC1c1ccco1 (stereo not given) | -67* | 5%[9.24 µM] | 8.2µM* | 5.2µM* | 10%
SMILES | IL1B secr inh | HT1080-NT tox | TDP1 cell CPT | TDP1 cell noCPT | HT1080 IDH1KD tx
COC(=O)c1ccc(N2CCN(C(C)=O)CC2)c(NC(=O)COc2ccccc2C)c1 | -10 | -25% | -28% | -23% | -19%
CCC(c1ccccc1)C(CC)c1cc(O)c(O)c(O)c1 (stereo not given) | -78* | ? | 16µM* | 8.2µM* | ?
CC(=O)Nc1cc(N=Cc2ccc(O)cc2O)c(Cl)cc1Cl | -102* | ? | ? | ? | 18µM*
CCc1ccc2oc(C(=O)Nc3ccccc3OC)cc(=O)c2c1 | nt | nt | -23% | -22% | nt
CCOC(=O)/C=C(\C)Sc1cc(O)c2ccccc2c1O | -62* | 23µM* | 0.92µM* | 1.2µM* | 23µM*
Cc1noc(C)c1C(=O)N1CCC1(C)C(=O)NS(=O)(=O)c1cccs1 (stereo not given) | 29 | 26% | -25% | -5% | -1%
CCOC(=O)c1sc(N=NC2=C(O)CC(C)(C)CC2=O)c(C(=O)OCC)c1C | 2 | 12% | ? | 15µM* | 24%
Cc1ccc(C(=O)C=CC=Cc2ccccc2)cc1 | ? | 0% | ? | ? | -7%
O=c1oc2ccc3ccccc3c2cc1-c1nnc(-c2ccccc2)o1 | -58* | 0% | ? | ? | 2%[9.24 µM]
COc1ccc(C)c2sc(N(CCN(C)C)C(=O)c3ccc4ccccc4c3)nc12 | -54* | ? | 18µM* | ? | -23%
Brc1ccc2ncc(Br)cc2c1 | 3 | 9% | 3% | 3% | 11%
COC(=O)c1oc2ccc(Br)cc2c1NC(=O)CN1CCN(C)CC1 | -53* | 0% | -21% | ? | -3%
O=[N+]([O-])c1cccc2c(Br)[nH]nc12 | nt | nt | 32µM* | ? | nt
CO/C=C\C=C/c1nnn(-c2ccc(Cl)cc2)n1 | -14 | 18% | ? | 23µM* | ?
